Only some compounds are listed: those with a hit (about 12% of all), similar ones and a draw of the others.
L3MBTL1 block = inhibitors of human L3MBTL1; AID 485360; 230,000 compounds, 0.66% hits; Potency, µM (series often up to 57.1 µM), without a hit: at the highest dose activity, negative = inhibition, hits mostly inhibitors; AlphaScreen L3MBTL1–H3K9me1 peptide binding; further: on the % scale 0 is the no-effect control and ±100 the full control effect; nearly all actives have a fitted effect of over 60% in size
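Read-out is AlphaScreen signal from streptavidin donor and nickel chelate acceptor beads (10 ug/mL final each) bridging L3MBTL1 (50 nM) and biotinylated K9-monomethylated H3(1-15) peptide (75 nM), after 30 min compound exposure at room temperature.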
HP1b chromo inh = inhibitors of HP1-beta chromodomain binding to methylated histone tails. AID 540317. Potency, µM (titrated, usually from 114 µM), for the others: top-dose activity change, negative = inhibition, actives largely listed as inhibitors. 390,000 compounds, 0.56% hits. AlphaScreen HP1-beta / biotin-H3K9me3 peptide binding. P83916; further: nearly all actives have a fitted effect of over 70% in size
Target sequence (P83916 whole entry, looked up): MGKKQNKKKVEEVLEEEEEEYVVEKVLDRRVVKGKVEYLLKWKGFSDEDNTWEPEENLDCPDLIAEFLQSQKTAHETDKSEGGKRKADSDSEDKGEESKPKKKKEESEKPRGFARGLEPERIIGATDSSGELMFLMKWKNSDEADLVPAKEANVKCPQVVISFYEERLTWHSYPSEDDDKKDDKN
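HP1-beta protein (50 nM final) preincubated 30 min at room temperature with biotinylated H3(1-18)K9me3 peptide (50 nM) in PBS pH 7.4, 0.01% Tween-20, then compound added for 30 min. AlphaScreen streptavidin donor/nickel chelate acceptor beads (10 ug/mL final), 30 min dark, luminescence read.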
JMJD2A Tudor inh = inhibitors of human JMJD2A Tudor domain; AlphaScreen JMJD2A-Tudor / H3K4me3 peptide binding; 390,000 compounds, 4.4% hits; Potency, µM (series often up to 114 µM), without a hit: at the top dose activity change, negative = inhibition, hits mostly inhibitors; O75164; AID 504339; further: on the % scale 0 is the no-effect control and ±100 the full control effect; nearly all actives have a fitted effect of over 50% in size
G9a block = inhibitors of human histone lysine methyltransferase G9a; Potency, µM (top dose mostly 102 µM), for inactives: at the highest dose activity, negative = inhibition, usual class: inhibitors; 350,000 compounds, 8.8% hits; G9a H3K9 monomethylation, AlphaScreen, 2 h; further: on the % scale 0 is the no-effect control and ±100 the full control effect; nearly all actives have a fitted effect of over 75% in size
Target sequence (Q96KQ7 913-1193 limits assumed): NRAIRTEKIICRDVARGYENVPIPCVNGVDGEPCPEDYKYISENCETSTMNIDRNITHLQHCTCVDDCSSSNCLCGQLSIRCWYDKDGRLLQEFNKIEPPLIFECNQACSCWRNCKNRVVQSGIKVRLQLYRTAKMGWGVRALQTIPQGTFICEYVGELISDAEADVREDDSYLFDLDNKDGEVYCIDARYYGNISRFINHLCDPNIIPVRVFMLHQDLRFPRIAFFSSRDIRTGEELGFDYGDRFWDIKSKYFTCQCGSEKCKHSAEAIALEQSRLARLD
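G9a (20 nM) preincubated 15 min RT with compounds, then 500 nM biotinylated H3K9 peptide and 20 uM SAM added; 2 h RT reaction. Monomethyl-H3K9 product detected by AlphaScreen with anti-H3K9me1 antibody, streptavidin donor and anti-rabbit IgG acceptor beads.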
Sfp PPTase inh = Sfp phosphopantetheinyl transferase inhibition; Biochemical Sfp PPTase activity, qHTS; Potency, µM, inactives show largest response in the series, negative = inhibition, hits mostly inhibitors; 310,000 compounds, 3.5% hits; AID 1490;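 further: the enzyme is Sfp with the accession as filed and its product quenches rhodamine fluorescence; 0% = enzyme reaction without inhibitor and -100% = no enzyme wells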
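Buffer: 50 mM Hepes-Na pH 7.6, 10 mM MgCl2, 0.01% Nonidet P-40, 0.01% BSA. Enzyme 15 nM, pre-exposed to compound 15 min; substrates then added and fluorescence change tracked over 30 min.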
BAZ2B inh = inhibitors of human BAZ2B bromodomain | Q9UIF8 | AlphaScreen BAZ2B-H3K14Ac peptide displacement | Potency, µM (top dose mostly 114 µM), inactives show at the top dose activity change, negative = inhibition, most hits filed as inhibitors | 360,000 compounds, 4.4% hits | AID 504333; further: on the % scale 0 is the no-effect control and ±100 the full control effect; nearly all actives have a fitted effect of over 60% in size
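Multi-concentration screen (max 110 uM) measuring displacement of acetylated histone H3 peptide from BAZ2B by AlphaScreen, using 50 nM protein, 50 nM peptide and 10 ug/mL streptavidin donor plus Ni-chelate acceptor beads.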
Numbers without * were called inactive; ? = inconclusive; nt = no result shown; [ ] = remark or other dose. The call rests on the fitted dose curve; in most records, active means well fitted curve in the direction sought with a large enough effect; inconclusive means small, poorly fitted or top-dose-only effect, or another doubt; inactive means no such curve, though single readings can be large; an effect the other way counts as inactive or inconclusive. Potency means the concentration at half of the fitted maximal effect.

SMILES | L3MBTL1 block | HP1b chromo inh | JMJD2A Tudor inh | G9a block | Sfp PPTase inh | BAZ2B inh
CC(C)OCCCNC(=O)c1cc2c(-c3ccc(Cl)cc3)nn(C)c2s1 | nt | 38.2% | -1.3% | 3.5%[59 µM] | nt | nt
O=C1Nc2ccc(Br)cc2/C1=C/C(=O)c1ccc2c(c1)OCO2 | -26.3% | -13.3% | ? | 10µM* | 56.2µM* | ?
Cc1ccc(NC(=O)c2nc(-c3ccncc3)no2)c(Cl)c1 | nt | 51.2% | 1.3% | 9.9%[59 µM] | nt | -20.6%
CCOC(=O)c1c(NC(=O)C2COc3ccccc3O2)sc(C(C)=O)c1C (configuration not stated) | nt | -17.4% | -14.0% | 50.1µM* | 4.6% | 3.6%
CCN(c1ccc(NC(=O)CCNC(=O)c2ccco2)cc1)C(C)C | -7.3% | -8.3% | -33.8% | 5.01µM* | -3.9% | -30.0%
Cc1cccc(NC(=O)c2ccccn2)c1C | 2.8% | 8.3% | 7.94µM* | ? | 2.6% | -3.5%
CN(C)S(=O)(=O)c1cccc(NC(=O)CSc2nc3ccccc3n2-c2ccccc2)c1 | -8.0% | -0.9% | -25.0% | 79.4µM* | -14.3% | -7.2%
O=C(CN(Cc1ccccc1)C(=O)CSc1nnc(COc2ccccc2)o1)NC1CCCC1 | -2.7% | -7.7% | -11.6% | 10µM* | 79.4µM* | -1.7%
CCN1C(=O)[C@H]2[C@H]3[C@H](O)[C@H](O)C/C(=N/NC(=O)OCc4ccccc4)[C@@H]3CC[C@@H]2C1=O | nt | nt | nt | nt | 6.5% | nt
CN(C)c1ccc(C(=O)Nc2nnc(C3=COCCO3)o2)cc1 | nt | 29.5% | 79.4µM* | -3.0% | 5.5% | nt
CNC(=S)N1N=C(c2ccc(OC)cc2)CC1c1ccc(N(C)C)cc1 (configuration not stated) | ? | -52.4% | 35.5µM* | nt | 1.1% | 11.2µM*
COc1ccc(S(=O)(=O)N[C@@H](CSCc2ccccc2)C(=O)O)cc1 | nt | 18.4% | -17.2% | 50.1µM* | -3.5% | ?
CN1C(=O)C2(c3ccccc31)C1CCCC=C1C(C#N)=C(N)C2(C#N)C#N (configuration not stated) | nt | 38.5% | 2.3%[11.4 µM] | -45.8%[2.33 µM] | 12.6µM* | 22.7%
Cc1ccc(C(=O)Nc2c(C(=O)NCc3ccc(Cl)cc3)sc3nc(C)cc(C)c23)cc1 | nt | 19.9% | 5.2% | 7.7%[59 µM] | nt | ?
Cc1cccc(C)c1NC(=O)Cn1cc(S(=O)(=O)Cc2ccc(F)cc2)c2ccccc21 | nt | -17.1% | ? | -31.8%[59 µM] | nt | ?
Cc1cc2ccccc2c(=O)n1CC(=O)NCC(=O)N1CCN(c2ccccc2)CC1 | 11.8% | 16.7% | -31.0% | 25.9%[59 µM] | 50.1µM* | ?
CSc1ccc(CCNC(=O)Cn2c(C)c3cnn(-c4ccccc4)c(=O)c3c2C)cc1 | nt | 21.3% | -14.8% | -29.1%[59 µM] | nt | -2.3%
Cc1[nH]c2ccccc2c1SCc1n[nH]c(=S)n1C | nt | 14.9% | 10µM* | 3.98µM* | -11.1% | -15.2%
CCc1ccc(NC(=O)C(C)OC(=O)C2CCN(c3ccc(C(F)(F)F)cn3)CC2)cc1 (configuration not stated) | 6.1% | 24.0% | 4.8% | 7.2% | nt | 2.7%
CC(CNC(=O)c1ccc2nc(CCc3ccccc3)oc2c1)c1ccccc1 (configuration not stated) | nt | 14.2%[57 µM] | -13.1% | 14.4%[59 µM] | nt | -0.5%
O=C(O)c1c[nH]c2ccc(S(=O)(=O)N3CCN(c4ccc(F)cc4)CC3)cc2c1=O | -6.6% | 16.5% | ? | ? | 19.9% | ?
Cc1cc2ccccc2c(=O)n1CC(=O)N1CCN(c2cccc(Cl)c2)CC1 | nt | 16.8% | -8.9% | -22.7%[2.33 µM] | -3.2% | 8.7%
C#CCOCCOCCOCCNc1nc(N2CCN(C(=O)CCCCCCCCCCNC(=O)[C@@H](CCC(=O)O)n3cc(CCCCCN)nn3)CC2)nc(N2CCN(C(=O)CCCCCCCCCCNC(=O)[C@H](CO)n3cc(CCCCCN)nn3)CC2)n1 | 2.4% | -12.5% | ? | -6.5%[2.33 µM] | nt | -37.8%
S=c1[nH]nc(-c2ccccc2)n1/N=C/c1cccc(Br)c1 | -1.7%[2.29 µM] | 16.7% | -25.2% | -42.5%[0.501 µM] | 10.4% | -1.7%
Cc1cccc(N2CCN(C(=O)C3CCN(S(=O)(=O)Cc4ccccc4)CC3)CC2)c1C | nt | 16.9% | -9.9% | -30.1%[59 µM] | nt | 0.5%
SMILES | L3MBTL1 block | HP1b chromo inh | JMJD2A Tudor inh | G9a block | Sfp PPTase inh | BAZ2B inh
Cc1cnc(NC(=O)Nc2ccc(Cl)cc2)s1 | nt | 22.2% | -9.7% | 50.1µM* | 9.5% | 15.6%
CCCCN1C(=O)C(O)=C(C(C)=O)C1c1ccc(OC)cc1OC (configuration not stated) | 4.1% | 4.2% | 50.1µM* | ? | -15.7% | 50.1µM*
Cc1c(NC(=O)CSc2ccc(Cl)cc2)c(=O)n(-c2ccccc2)n1C | nt | 42.8% | -21.3% | ? | 13.8% | 26.5%
CCOc1cccc(OCCCCn2ccnc2)c1 | -6.2% | ? | 6.31µM* | ? | -11.8% | 50.1µM*
Cc1cccc(CS(=O)(=O)CC2Nc3ccc(C(=O)NCc4ccccc4)cc3NC2=O)c1 (configuration not stated) | nt | -12.7% | -10.4% | ? | nt | 3.3%[57.1 µM]
Cc1ccc(-n2ccnc(NCc3ccccc3)c2=O)cc1C | nt | -15.8% | -17.2% | ? | nt | ?
Cc1cccc(Cc2c(C)nc3nc(SCc4ccccc4F)nn3c2C)c1 | nt | 41.1% | 9.5% | 7.6%[59 µM] | nt | 14.3%
Cc1ccc(C)c(NC(=O)Cn2nnc(C(=O)NCCc3ccccc3)c2N)c1 | nt | 12.9% | -35.3% | ? | nt | 4.3%[57.1 µM]
Cc1ccccc1OCc1nc2ccc(S(=O)(=O)N3CCOCC3)cc2[nH]1 | nt | -43.1% | ? | 3.55µM* | 39.8µM* | ?
Cc1ccc(Sc2ccc(CO)cc2[N+](=O)[O-])cc1 | -6.3% | -22.2% | ? | -47.3% | -10.2% | ?
COc1ccc(C(=O)COC(=O)c2ccc(Cl)nc2)c(OC)c1 | ? | -7.2% | -13.8% | -30.8% | nt | 79.4µM*
O=C(CCCl)Nc1nc2c(s1)CCc1ccccc1-2 | nt | -14.0% | -31.5% | 50.1µM* | ? | -29.5%
COc1cccc(C(=O)NCCS(=O)(=O)N(C)Cc2ccccc2)c1 | -1.3% | 19.1% | -14.3% | 44.7µM* | nt | 2.4%
COc1cc(CN2CCCCCC2)cc(Br)c1O | -6.7% | ? | 22.4µM* | ? | 7.3% | 70.8µM*
CC(/C=N\N1CCN(c2ccc(Cl)cc2)CC1)=C\c1ccccc1 | 1.4% | 31.7% | -31.1% | -48.0% | 5.1% | 4.6%
NS(=O)(=O)c1cccc(NC(=O)CSc2ccccn2)c1 | nt | 28.0% | -2.9% | ? | ? | 5.1%
Cc1cnc(NC(=O)CSc2ccc(Cl)cc2)s1 | 0.0% | 28.3% | -22.2% | 48.8%[12.7 µM] | 12.5% | 4.3%

Bioassay records from PubChem BioAssay.
